Reference: the supplement of paper PMC11732987, “Enantioselective OTUD7B fragment discovery through chemoproteomics screening and high-throughput optimisation” (Communications Chemistry, 2025)

Key:
Experiment in all cases: log2 ratio of Biotin-Ahx-Ub-VS probe labelling (fragment/DMSO); higher = less target engagement (more negative = stronger competition), active = hit call of the paper (q ≤ 0.05, log2 ratio ≤ -1)
Conditions in all cases: compound concentration: 200 uM; treatment time: 3 h
[1] = molecular target: T1, USP42 (UniProt Q9H9J4)
T1 sequence (whole entry): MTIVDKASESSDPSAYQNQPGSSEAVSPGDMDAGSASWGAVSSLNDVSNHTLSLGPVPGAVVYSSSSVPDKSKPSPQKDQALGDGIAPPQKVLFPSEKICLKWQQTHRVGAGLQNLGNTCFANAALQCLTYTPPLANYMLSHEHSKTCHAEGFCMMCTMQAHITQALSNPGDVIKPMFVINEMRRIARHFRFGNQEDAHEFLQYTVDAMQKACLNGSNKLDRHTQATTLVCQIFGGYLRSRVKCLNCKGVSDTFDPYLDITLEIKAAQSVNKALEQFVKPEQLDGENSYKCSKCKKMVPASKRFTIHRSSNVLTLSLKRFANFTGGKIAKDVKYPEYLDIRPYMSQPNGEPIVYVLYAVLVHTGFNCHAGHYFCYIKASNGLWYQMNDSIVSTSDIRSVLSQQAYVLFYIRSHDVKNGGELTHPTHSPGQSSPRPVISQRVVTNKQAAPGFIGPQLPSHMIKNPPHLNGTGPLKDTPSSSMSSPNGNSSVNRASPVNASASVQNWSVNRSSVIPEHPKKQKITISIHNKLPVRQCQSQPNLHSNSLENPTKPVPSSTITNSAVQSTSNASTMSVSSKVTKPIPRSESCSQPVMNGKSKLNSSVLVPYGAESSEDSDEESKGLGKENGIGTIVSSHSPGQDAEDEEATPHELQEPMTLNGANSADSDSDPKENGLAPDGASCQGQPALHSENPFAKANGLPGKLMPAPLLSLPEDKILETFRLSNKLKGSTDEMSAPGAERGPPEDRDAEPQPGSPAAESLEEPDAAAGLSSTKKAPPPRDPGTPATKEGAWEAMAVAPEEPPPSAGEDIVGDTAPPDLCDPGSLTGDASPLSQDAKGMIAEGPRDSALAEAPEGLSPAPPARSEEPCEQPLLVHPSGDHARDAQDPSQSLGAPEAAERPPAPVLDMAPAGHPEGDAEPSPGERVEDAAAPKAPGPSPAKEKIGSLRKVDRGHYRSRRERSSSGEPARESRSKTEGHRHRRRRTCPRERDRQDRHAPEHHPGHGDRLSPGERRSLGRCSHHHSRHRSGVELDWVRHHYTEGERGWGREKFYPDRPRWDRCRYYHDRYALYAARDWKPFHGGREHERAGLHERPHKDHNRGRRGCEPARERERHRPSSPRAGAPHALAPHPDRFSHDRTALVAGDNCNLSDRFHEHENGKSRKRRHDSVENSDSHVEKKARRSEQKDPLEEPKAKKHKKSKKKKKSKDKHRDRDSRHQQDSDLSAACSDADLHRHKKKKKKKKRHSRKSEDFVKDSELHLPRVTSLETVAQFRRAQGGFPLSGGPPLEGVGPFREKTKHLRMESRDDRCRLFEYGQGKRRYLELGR
Method in brief: (§1)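 Labelled DUBs were enriched with NeutrAvidin, digested with LysC and trypsin, and run by diaPASEF LC-MS/MS. The labelling used Biotin-Ahx-Ub-VS at 0.5 µM final for 1 h on HEK293T lysate (495 µg per sample) previously treated in triplicate with fragment at 200 µM or vehicle for 3 h. Values are average log2 fragment/vehicle ratios by unpaired t-test on global-median-normalised Spectronaut quantities of proteins with ≥2 unique peptides.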

[2] = molecular target: USP46 (UniProt P62068)
Method in brief: as §1

[3] = molecular target: T2, USP47 (UniProt Q96K76)
T2 sequence (whole entry): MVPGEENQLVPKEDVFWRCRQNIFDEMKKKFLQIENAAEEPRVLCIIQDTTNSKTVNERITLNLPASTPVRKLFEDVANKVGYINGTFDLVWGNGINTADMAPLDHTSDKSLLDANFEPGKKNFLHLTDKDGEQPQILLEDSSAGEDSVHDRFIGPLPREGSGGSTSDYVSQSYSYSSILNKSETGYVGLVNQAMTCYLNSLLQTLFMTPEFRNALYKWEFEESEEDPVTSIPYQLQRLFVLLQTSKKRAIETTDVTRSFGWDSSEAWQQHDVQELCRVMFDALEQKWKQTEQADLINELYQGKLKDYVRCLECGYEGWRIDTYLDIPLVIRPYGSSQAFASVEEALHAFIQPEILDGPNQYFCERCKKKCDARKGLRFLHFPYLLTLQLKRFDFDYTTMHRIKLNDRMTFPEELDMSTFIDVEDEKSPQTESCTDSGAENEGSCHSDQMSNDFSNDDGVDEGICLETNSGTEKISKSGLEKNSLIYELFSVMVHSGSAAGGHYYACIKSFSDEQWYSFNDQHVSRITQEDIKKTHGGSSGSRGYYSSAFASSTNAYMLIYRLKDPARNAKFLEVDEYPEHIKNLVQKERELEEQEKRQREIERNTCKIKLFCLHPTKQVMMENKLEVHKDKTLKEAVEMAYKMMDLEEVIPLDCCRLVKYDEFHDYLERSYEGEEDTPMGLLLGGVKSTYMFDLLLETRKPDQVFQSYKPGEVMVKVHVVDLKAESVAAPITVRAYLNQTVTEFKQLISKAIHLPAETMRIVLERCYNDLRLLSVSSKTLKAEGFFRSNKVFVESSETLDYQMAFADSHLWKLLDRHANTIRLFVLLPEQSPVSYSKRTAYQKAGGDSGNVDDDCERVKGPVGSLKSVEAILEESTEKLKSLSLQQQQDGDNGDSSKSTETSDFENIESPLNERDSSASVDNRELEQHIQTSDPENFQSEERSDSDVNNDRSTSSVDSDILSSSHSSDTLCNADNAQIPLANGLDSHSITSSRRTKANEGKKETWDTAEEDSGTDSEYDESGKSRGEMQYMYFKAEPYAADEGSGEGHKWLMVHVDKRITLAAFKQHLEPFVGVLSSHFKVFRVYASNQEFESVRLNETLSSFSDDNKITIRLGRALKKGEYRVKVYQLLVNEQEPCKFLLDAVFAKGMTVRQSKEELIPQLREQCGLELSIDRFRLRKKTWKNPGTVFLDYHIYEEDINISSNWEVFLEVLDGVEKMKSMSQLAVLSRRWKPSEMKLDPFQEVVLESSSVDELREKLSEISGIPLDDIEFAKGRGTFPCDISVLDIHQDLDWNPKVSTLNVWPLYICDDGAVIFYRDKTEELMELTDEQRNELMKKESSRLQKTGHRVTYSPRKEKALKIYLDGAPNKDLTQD
Method in brief: as §1

[4] = molecular target: T3, USP48 (UniProt Q86UV5)
T3 sequence (whole entry): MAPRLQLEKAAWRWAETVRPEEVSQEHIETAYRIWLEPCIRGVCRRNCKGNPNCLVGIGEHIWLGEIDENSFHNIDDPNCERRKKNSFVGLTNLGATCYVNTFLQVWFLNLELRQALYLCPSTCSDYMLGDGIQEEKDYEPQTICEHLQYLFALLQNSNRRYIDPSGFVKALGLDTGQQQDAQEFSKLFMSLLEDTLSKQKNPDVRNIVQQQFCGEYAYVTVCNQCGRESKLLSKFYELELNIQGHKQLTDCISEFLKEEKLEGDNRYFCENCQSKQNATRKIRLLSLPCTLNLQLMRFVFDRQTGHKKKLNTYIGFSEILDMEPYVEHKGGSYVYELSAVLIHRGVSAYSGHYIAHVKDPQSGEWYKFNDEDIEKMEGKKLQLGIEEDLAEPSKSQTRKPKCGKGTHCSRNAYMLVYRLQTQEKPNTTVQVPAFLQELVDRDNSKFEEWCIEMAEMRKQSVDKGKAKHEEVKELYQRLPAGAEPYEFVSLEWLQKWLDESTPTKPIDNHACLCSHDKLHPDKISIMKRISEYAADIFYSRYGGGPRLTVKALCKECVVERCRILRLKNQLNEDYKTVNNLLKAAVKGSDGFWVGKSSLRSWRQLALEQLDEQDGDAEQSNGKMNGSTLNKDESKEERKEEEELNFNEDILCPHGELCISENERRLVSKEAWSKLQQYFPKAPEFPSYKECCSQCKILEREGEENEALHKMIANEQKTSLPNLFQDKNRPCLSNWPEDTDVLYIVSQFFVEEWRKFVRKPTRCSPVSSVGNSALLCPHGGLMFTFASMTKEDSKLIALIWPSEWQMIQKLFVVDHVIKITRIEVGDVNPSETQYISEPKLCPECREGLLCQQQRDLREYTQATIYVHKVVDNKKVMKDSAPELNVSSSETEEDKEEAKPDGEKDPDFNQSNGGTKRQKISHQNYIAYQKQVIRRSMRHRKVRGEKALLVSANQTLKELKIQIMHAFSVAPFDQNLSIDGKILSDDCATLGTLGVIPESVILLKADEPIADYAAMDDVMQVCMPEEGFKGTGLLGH
Method in brief: as §1

[5] = molecular target: T4, USP5 (UniProt P45974)
T4 sequence (whole entry): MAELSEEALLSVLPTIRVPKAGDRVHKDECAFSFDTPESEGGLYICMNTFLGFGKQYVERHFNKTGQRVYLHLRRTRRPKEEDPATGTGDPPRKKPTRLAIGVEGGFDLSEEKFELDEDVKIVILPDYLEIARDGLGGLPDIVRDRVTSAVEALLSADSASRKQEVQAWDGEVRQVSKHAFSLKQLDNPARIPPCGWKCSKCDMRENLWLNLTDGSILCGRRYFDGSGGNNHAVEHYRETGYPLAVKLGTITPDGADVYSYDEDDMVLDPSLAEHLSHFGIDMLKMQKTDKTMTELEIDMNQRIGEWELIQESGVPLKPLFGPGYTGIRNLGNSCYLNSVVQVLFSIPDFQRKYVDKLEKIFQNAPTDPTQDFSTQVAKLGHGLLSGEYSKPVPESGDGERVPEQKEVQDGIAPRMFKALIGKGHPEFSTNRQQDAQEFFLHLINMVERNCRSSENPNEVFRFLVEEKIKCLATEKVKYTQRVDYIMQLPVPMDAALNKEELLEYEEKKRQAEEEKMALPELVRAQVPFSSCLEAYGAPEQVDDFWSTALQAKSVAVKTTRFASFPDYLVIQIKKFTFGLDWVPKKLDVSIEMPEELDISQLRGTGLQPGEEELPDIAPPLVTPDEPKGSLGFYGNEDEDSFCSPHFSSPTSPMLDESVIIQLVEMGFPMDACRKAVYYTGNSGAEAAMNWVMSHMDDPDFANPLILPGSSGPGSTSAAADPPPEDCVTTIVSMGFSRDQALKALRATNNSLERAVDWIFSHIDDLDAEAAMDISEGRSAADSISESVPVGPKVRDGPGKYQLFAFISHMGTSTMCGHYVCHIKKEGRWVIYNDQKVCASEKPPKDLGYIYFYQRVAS
Method in brief: as §1

[6] = molecular target: USP54 (UniProt Q70EL1)
Method in brief: as §1

[7] = molecular target: USP7 (UniProt Q93009)
Method in brief: as §1

[8] = molecular target: T5, USP8 (UniProt P40818)
T5 sequence (whole entry): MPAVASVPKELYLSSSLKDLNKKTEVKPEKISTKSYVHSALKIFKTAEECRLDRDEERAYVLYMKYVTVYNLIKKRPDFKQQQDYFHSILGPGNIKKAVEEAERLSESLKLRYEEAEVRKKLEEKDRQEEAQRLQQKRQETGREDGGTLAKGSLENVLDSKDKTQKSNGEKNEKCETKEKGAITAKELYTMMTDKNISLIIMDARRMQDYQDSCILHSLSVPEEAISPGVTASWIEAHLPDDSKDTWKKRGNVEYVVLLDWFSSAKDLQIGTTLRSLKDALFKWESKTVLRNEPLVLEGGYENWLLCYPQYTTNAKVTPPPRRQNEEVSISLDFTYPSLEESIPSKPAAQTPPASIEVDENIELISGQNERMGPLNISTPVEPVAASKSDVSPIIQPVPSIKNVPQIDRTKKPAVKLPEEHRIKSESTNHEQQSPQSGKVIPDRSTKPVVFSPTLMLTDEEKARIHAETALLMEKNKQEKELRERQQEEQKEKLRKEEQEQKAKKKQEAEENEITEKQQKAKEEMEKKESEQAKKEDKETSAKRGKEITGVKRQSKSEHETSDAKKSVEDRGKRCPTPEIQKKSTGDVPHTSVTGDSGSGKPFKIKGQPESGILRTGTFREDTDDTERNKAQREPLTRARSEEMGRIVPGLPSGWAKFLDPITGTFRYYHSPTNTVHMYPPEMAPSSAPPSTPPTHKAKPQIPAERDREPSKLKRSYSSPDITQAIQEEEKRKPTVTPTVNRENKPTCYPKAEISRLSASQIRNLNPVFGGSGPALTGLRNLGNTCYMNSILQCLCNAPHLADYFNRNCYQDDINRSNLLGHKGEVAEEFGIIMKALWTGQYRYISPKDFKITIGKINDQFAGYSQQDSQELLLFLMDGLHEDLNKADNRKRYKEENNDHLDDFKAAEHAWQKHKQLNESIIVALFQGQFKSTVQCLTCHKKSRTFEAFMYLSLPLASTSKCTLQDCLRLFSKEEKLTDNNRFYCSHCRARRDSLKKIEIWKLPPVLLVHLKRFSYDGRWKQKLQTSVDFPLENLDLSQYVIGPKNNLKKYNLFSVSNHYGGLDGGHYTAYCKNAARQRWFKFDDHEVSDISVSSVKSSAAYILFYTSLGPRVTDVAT
Method in brief: as §1

[9] = molecular target: USP9X (UniProt Q93008)
Method in brief: as §1

[10] = molecular target: UniProt O00487
Method in brief: as §1

Measured: log2 ratio of Biotin-Ahx-Ub-VS probe labelling

USP54, sequence (Q70EL1 whole entry): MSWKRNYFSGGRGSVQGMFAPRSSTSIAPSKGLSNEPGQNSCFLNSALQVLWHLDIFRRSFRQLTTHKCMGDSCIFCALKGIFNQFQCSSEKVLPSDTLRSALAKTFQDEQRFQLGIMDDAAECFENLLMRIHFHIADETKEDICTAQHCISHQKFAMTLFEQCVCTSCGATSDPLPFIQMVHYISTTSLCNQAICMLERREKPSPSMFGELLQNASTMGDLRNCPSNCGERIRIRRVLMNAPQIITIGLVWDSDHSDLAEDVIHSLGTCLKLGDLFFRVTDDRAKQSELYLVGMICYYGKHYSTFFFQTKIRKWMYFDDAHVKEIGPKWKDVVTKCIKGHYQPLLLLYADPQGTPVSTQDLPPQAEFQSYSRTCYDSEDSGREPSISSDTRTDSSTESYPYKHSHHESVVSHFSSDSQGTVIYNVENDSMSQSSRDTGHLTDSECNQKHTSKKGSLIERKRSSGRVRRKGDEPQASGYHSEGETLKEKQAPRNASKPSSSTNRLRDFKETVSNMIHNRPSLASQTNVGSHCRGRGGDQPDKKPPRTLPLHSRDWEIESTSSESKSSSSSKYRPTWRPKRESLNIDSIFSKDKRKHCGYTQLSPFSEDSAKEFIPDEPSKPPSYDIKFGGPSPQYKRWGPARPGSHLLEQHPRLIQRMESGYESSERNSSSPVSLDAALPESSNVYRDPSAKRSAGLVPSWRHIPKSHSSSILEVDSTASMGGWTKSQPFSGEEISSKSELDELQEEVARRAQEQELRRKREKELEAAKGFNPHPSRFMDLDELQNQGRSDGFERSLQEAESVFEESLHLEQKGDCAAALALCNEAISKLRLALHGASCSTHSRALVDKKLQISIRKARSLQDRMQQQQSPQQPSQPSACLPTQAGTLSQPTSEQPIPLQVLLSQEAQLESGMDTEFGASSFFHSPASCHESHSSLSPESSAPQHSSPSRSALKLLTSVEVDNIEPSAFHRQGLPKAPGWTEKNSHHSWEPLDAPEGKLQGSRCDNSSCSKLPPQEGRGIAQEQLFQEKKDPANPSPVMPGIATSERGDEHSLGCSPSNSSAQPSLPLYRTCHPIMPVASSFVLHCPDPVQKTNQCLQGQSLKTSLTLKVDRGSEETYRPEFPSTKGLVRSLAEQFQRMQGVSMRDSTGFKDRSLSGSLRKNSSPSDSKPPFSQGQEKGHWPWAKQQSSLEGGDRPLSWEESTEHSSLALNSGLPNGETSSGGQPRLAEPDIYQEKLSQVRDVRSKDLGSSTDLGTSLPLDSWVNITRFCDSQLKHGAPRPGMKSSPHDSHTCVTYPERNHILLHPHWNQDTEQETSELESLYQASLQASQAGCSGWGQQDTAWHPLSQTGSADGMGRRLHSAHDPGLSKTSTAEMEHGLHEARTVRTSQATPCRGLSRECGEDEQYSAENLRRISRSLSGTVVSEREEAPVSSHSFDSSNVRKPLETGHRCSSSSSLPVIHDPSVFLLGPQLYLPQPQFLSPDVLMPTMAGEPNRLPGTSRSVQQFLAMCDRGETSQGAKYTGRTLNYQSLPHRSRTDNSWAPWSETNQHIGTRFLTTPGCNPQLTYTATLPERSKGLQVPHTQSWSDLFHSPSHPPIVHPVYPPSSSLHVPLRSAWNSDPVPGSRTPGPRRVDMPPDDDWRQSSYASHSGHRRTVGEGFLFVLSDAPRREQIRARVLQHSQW
USP46, sequence (P62068 whole entry): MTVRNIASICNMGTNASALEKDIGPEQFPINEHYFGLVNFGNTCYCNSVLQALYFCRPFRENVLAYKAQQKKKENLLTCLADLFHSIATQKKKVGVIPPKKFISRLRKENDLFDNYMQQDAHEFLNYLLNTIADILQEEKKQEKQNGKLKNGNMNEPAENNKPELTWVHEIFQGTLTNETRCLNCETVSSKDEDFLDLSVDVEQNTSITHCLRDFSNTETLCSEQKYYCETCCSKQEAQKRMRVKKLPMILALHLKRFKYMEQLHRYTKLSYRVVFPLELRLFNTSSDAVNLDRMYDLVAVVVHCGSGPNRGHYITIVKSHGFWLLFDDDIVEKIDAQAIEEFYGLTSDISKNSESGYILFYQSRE
USP7, sequence (Q93009 whole entry, looked up): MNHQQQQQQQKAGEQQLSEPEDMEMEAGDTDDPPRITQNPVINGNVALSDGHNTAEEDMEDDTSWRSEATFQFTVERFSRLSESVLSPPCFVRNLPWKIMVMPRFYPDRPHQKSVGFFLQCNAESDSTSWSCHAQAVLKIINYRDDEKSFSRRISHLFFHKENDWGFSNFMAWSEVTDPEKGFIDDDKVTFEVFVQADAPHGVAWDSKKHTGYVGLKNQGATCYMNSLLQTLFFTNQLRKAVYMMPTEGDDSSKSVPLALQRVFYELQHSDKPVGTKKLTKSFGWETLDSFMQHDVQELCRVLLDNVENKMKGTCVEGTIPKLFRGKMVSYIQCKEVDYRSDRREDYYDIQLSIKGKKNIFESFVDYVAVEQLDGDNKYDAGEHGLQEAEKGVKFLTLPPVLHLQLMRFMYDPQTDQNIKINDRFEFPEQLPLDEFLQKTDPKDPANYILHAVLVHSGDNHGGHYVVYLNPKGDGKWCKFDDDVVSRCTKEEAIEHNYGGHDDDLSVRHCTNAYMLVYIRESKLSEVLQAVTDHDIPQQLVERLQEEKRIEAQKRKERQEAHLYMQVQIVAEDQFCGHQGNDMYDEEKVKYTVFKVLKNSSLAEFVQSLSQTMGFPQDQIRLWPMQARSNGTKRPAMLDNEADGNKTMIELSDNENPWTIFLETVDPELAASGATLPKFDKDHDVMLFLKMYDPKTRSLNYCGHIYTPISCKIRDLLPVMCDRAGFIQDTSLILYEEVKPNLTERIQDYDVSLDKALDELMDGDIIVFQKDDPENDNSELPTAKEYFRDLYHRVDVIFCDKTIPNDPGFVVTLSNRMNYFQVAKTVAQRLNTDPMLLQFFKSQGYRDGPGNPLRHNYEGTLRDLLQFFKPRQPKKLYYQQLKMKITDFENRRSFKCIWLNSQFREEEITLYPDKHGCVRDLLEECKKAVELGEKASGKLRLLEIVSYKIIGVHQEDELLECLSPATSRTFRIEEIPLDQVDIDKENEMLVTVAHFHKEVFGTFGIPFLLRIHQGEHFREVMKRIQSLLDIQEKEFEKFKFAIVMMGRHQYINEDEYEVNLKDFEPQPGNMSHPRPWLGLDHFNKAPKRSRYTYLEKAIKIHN
UniProt O00487, sequence (O00487 whole entry): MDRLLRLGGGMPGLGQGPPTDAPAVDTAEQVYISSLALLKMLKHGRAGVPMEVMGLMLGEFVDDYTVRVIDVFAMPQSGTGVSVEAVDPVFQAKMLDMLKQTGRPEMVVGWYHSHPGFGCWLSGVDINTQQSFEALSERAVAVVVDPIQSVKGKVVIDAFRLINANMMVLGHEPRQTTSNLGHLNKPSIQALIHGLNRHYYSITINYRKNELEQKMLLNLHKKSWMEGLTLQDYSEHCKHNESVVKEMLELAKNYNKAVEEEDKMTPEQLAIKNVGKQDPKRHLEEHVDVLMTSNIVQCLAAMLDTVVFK

O=C(CCl)NC1CCC(C(F)(F)F)CC1 (stereo not given)
inactive: [1] 0.589 | [2] -0.0439 | [3] -0.0726 | [4] -0.174 | [5] -0.36 | [6] 0.0395 | [7] -0.303 | [8] -0.0509 | [9] -0.178 | [10] -0.185
